Assay outcomes (PubChem BioAssay)
The list is not random: actives were taken first. Their share in the collection is about 3.8%.
HSF1 inhib = HSF1 inhibition | NIH3T3-HGL HSE-luciferase, MG132-induced, luminescence 8 h; hits give low values | activity change, negative = inhibition, % at 7.5 µM (by protocol) | 0.77% of 300,000 active;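 active = more than half of replicate wells show activity change below -50%, luminescence cut by over half; inconclusive = some wells, but at most half, below -50%; inactive = no replicate well below -50%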;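 note: luciferase reports HSF-1 transcriptional activity via heat shock element; 0% = median of DMSO wells and -100% = zero luminescence signal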
NALP1 yeast inh = inhibitors of NALP1 inflammasome in yeast; AID 2071; 0.61% of 280,000 active; S. cerevisiae NALP1/ASC/caspase-1 growth, X-gal OD620, 72 h; inhibition, % at 10 µM; in the data active = inhibition mostly above about 24%, no sharp cut-off; inactive = mostly below about 32%
p-CIP stab down = compounds decreasing mouse p/CIP protein stability; F442A p/CIP-EGFP cells, EGFP fluorescence, 16 h; decrease of EGFP signal, % at 10 µM; 0.01% of 290,000 active;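 active = EGFP signal decrease of at least 30% at 10 µM or well 3 SD below plate mean, unless failing retest; inactive = the rest, including hits failing retest or dose response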
Hsp70 act = transcriptional activators of Hsp70; HeLa Hsp70 promoter luciferase reporter, luminescence; scaled: vehicle 0, proteasome-inhibitor control 100%; activation, % at 10 µM; 0.04% of 200,000 active; AID 1203;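 active = activation above the mean across all tested compounds plus 3 SD, cutoff set per campaign, cut at about 5.5% in these data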;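 note: 100% = MG132 at 30 µM as the positive control and 0% = DMSO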
HSF-1 act = increases HSF-1 driven luciferase reporter signal; NIH3T3-HGL HSF-1 luciferase reporter, MG132, 8 h; 100% = twice DMSO control signal; 1.7% of 300,000 active; activation, % at 9 µM;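 active = mean replicate activation of at least 50% with a set share of replicates each reaching 50%; inconclusive = only one of those two conditions met; inactive = mean below 50% and too few replicates reaching it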;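 note: 0% = median of the neutral control wells and 100% = twice that signal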
HSP90 refold inh = blocks HSP90-mediated luciferase refolding in reticulocyte lysate; Rabbit reticulocyte lysate, luciferase refolding luminescence, 3 h; inhibition, % at 5.6 µM; 0.91% of 290,000 active; AID 1789;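 active = inhibition above the screen-wide mean plus 3 SD, computed separately per campaign, cut at about 16% in these data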;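 note: 0% = DMSO wells and 100% = 60 µM geldanamycin wells; inhibitors lower the luminescence because luciferase stays unfolded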
HSP90 inh confirm = HSP90 inhibition, confirmation assay; shares compounds with HSP90 refold inh; rabbit reticulocyte lysate, luciferase refolding luminescence, 3 h; inhibition, % at 5.9 µM; 64% of 2,300 active; AID 1846; in the data active = inhibition above about 18%;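 note: 0% = vehicle wells and 100% = reference inhibitor wells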
FLuc counter = firefly luciferase inhibition, HSP90 counter-screen. shares compounds with HSP90 refold inh. purified native firefly luciferase, luminescence. inhibition, % at 5.9 µM. 48% of 2,300 active;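 active = inhibition above the mean inhibition of all tested sample wells plus 3 SD, cut at about 10% in these data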;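 note: 0% = DMSO with luciferase and 100% = wells lacking luciferase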
* hit, by the source's call; ? = inconclusive; / = no result given.

SMILES	HSF1 inhib	NALP1 yeast inh	p-CIP stab down	Hsp70 act	HSF-1 act	HSP90 refold inh	HSP90 inh confirm	FLuc counter
COC(=O)c1ccc(NC(=O)c2ccc(C)cc2)o1	16.8	0.9	16.4	0.1	?	29.6*	37.5*	-15.8
CCOC(=O)C(CCCP(=O)(c1ccccc1)c1ccccc1)(NC(C)=O)C(=O)OCC	-9.1	-2.1	-3.8	/	-10.8	23.4*	-8.9	-11.9
Cc1ccc(C2CCN(C(=S)NC(C)C)C2)cc1 (configuration not stated)	2.2	-2.9	-6.1	-0.1	11.6	-1.9	/	/
COCCNc1nnc(SCC(=O)NNC(=O)c2ccc([N+](=O)[O-])cc2)s1	-1.5	/	/	/	-11.9	/	/	/
Cc1cc(-c2csc(NC(=O)c3cccc(S(=O)(=O)N(C)C)c3)n2)c(C)n1-c1ccccc1	-9.0	34.6	-11.2	-0.3	-7.9	1.4	/	/
CS(=O)(=O)c1ccc(-c2cn3cc(C(=O)O)ccc3n2)cc1	-14.6	3.5	10.8	-0.4	-13.4	63.2*	74.6*	3.0
Cc1cc(C)c(C(=O)NC2CC(C)(C)Cc3c2cnn3-c2ccccc2)o1 (configuration not stated)	-5.2	12.3	-1.6	/	6.7	-0.6	/	/
NC(=O)CC(NC(=O)c1ccccc1)c1ccc(N2CCCCCCC2)c([N+](=O)[O-])c1 (configuration not stated)	-0.6	22.7	-19.6	/	-23.0	-1.0	/	/
COC(=O)c1ccc(OCC(O)CNCC(c2ccc(OC)cc2)N(C)C)c(OC)c1 (configuration not stated)	-7.6	10.1	-8.1	/	-3.2	9.2	/	/
Cc1ccc(N2CC(O)=C(c3nc4ccccc4c(=O)[nH]3)C2=N)cc1C	0.0	-3.6	-3.7	0.2	5.0	25.0*	-11.0	-10.0
CCOc1cc(N2CCOCC2)c(OCC)cc1NC(=O)COC(=O)c1ccccc1C	9.3	11.4	13.6	-0.2	-1.2	1.2	/	/
CCOC(=O)CNC(=O)c1sc(NC(=O)c2ccccc2F)nc1C	4.1	18.3	5.9	-0.3	17.4	69.9*	73.9*	11.9*
CC(=O)N(Cc1c(C)nn(-c2ccccc2)c1Cl)c1ccc(Cl)cc1	6.3	-11.3	4.5	-0.4	5.9	1.2	/	/
O=C(CSc1nc2ccccc2s1)N/N=C/c1ccccc1C(=O)O	-63.0*	-8.3	1.6	/	-61.6	17.5*	7.9	8.5
O=C(O)c1cc(N/N=C/c2cccnc2)ccc1Cl	-4.8	8.2	2.7	/	1.5	29.9*	38.7*	-3.8
CC(C)(C)NC(=O)c1cc([N+](=O)[O-])ccc1N1CCCCC1	2.0	35.4	-15.0	-0.6	10.4	4.1	/	/
Cc1cccc([C@@H]2[C@@H]3C(=O)N(Cc4ccccc4)C(=O)[C@@H]3[C@]3(Cc4ccc(Cl)cc4)C(=O)N(c4ccc(Br)cc4)C(=O)N23)c1	2.1	13.3	-7.4	/	-9.1	26.6*	12.5	-7.1
Cc1ccccc1-c1nc2sc3c(c2c(=O)n1N)CCCC3	-60.2*	8.9	-4.4	0.2	-68.8	37.6*	36.6*	37.0*
N/C(=N\OC(=O)c1ccc(Br)o1)c1ccccn1	16.2	-18.6	-1.2	-0.1	38.4	23.2*	-0.3	43.7*
CC1(C)Oc2ccc(C(=O)Nc3ccccc3)cc2N(CC#N)C1=O	4.2	20.1	-18.8	/	23.8	-0.8	/	/
Cn1c(-c2ccccc2)cnc1SCC(=O)N1CCCCC1	16.2	-76.8	-4.8	-0.5	?	33.3*	63.7*	55.6*
c1ccc(-n2nnc3c(N4CCOCC4)ncnc32)cc1	-11.6	0.9	-12.7	-0.1	18.8	30.0*	66.5*	55.3*
O=C(COc1ccc(Br)cc1Cl)NC(=S)Nc1ccccn1	-39.9	8.9	-2.9	/	-48.8	32.2*	38.1*	32.5*
Cc1nn(CC(=O)Nc2c(F)c(F)cc(F)c2F)c(=O)c2cccn12	11.9	9.4	5.9	/	26.7	-2.8	/	/
CCCCC(=O)Nc1nc2ccc(C(=O)OC)cc2s1	11.1	11.2	-4.4	0.2	17.8	41.2*	58.6*	-16.5
CCCOc1ccc(/C=N/Nc2ccc(C(=O)O)cc2)c(OCCC)c1	-56.4*	-13.8	4.3	0.4	-52.5	29.3*	43.7*	47.8*
COC(=O)c1ccc(-c2ccc(/C=N/NC(=O)CC3(C)OCCCO3)o2)cc1	-8.7	3.1	9.6	-0.2	-3.6	17.0*	26.3*	-0.3
CCOc1ccc(N(CC(=O)N2CCCCCC2)S(=O)(=O)c2ccc(F)cc2)cc1	-6.2	-1.6	-5.1	/	-20.0	35.0*	-4.5	-7.2
COc1ccc(N/C=C(\[N+](=O)[O-])S(=O)(=O)c2ccccc2)cc1	9.3	20.8	0.6	/	39.0	-0.6	/	/
O=C(O)c1cc(N/N=C/c2ccc(N3CCOCC3)cc2)ccc1Cl	1.7	/	-6.0	/	-2.1	38.8*	82.8*	64.7*
